Assay results reported in PubChem BioAssay (EPA / NIEHS).
Records with an inconclusive call do not appear. Calls of active or inactive are those of the source. The calls were made as follows, unless noted: active = hit-call score of the fitted dose curve at least 0.9, where 1 is the maximum; inactive = score below 0.9.

Experiments:
[1] = target: Glucocorticoid receptor (Homo sapiens) (UniProt P04150); assay: ATG_GR_TRANS: Attagene TRANS-FACTORIAL HepG2 Assay for human Glucocorticoid Receptor (GR) (AID 2282978; active = hit-call score of the fitted dose curve at least 0.9, where 1 is the maximum;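 also: activators score as hits since higher reporter transcript over DMSO is fitted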); conditions: HepG2 Attagene TRANS GR reporter, mRNA transcription
In short: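 Transiently transfected HepG2 cells express chimeric NR-GAL4 proteins acting on GAL4-UAS reporter units. Compounds are applied for 24 h. mRNA induction over DMSO is measured by capillary electrophoresis.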

[2] = target: Bile acid receptor (Homo sapiens) (UniProt Q96RI1); assay: ATG_FXR_TRANS: Attagene TRANS-FACTORIAL HepG2 Assay for Farnesoid X Receptor (FXR) (AID 2282979; active = hit-call score of the fitted dose curve at least 0.9, where 1 is the maximum;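 also: hits raise reporter mRNA above DMSO so AC50 marks FXR activation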); conditions: HepG2 Attagene TRANS FXR-GAL4 reporter transcription
In short: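 HepG2 cells transiently transfected with reporter constructs in which a chimeric FXR-GAL4 protein drives a GAL4-UAS reporter; 24 h compound exposure. Reporter mRNA measured by RT-PCR, FAM labelling, HpaI digestion and capillary electrophoresis; gain-of-signal versus DMSO.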

[3] = target: Oxysterols receptor LXR-alpha (Homo sapiens) (UniProt Q13133); assay: ATG_LXRa_TRANS: Attagene TRANS-FACTORIAL HepG2 Assay for human Liver X Receptor alpha (LXRa) (AID 2282980; active = hit-call score of the fitted dose curve at least 0.9, where 1 is the maximum); conditions: HepG2 Attagene TRANS reporter, LXRa transactivation
In short: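 HepG2 cells were transiently transfected with multiplexed reporter units driven by chimeric LXRa–GAL4 fusion proteins, then dosed for 24 h. Reporter mRNA was quantified by RT-PCR, fluorescent labelling and capillary electrophoresis; gain of signal fitted against DMSO baseline.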

[4] = ATG_M_06_TRANS: Attagene TRANS-FACTORIAL HepG2 Assay for M06 Transcription Factor (Internal Marker) (AID 2282983; active = hit-call score of the fitted dose curve at least 0.9, where 1 is the maximum); conditions: HepG2 Attagene TRANS M06 internal marker reporter
In short: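 HepG2 cells transiently transfected with multiplexed GAL4-UAS reporter transcription units; after 24 h compound exposure, reporter mRNA measured by RT-PCR, FAM-labelled primer extension, HpaI digestion and capillary electrophoresis. Gain-of-signal fitted versus DMSO baseline; background control readout.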

[5] = ATG_M_32_TRANS: Attagene TRANS-FACTORIAL HepG2 Assay for M32 Transcription Factor (Internal Marker) (AID 2282984; active = hit-call score of the fitted dose curve at least 0.9, where 1 is the maximum); conditions: HepG2 Attagene TRANS M32 internal marker reporter
In short: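 HepG2 cells transiently transfected with multiple GAL4-UAS reporter transcription units, dosed for 24 hours; reporter mRNA quantified by RT-PCR, 6-FAM primer extension, HpaI digestion and capillary electrophoresis. Gain-of-signal fitted versus DMSO baseline; internal background-control marker.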

[6] = target: Nuclear receptor subfamily 4 group A member 2 (Homo sapiens) (UniProt P43354); assay: ATG_NURR1_TRANS: Attagene TRANS-FACTORIAL HepG2 Assay for human Nuclear Receptor Related Protein 1 (NURR1) (AID 2282985; active = hit-call score of the fitted dose curve at least 0.9, where 1 is the maximum); conditions: HepG2 Attagene TRANS reporter, mRNA readout
In short: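 HepG2 cells transiently transfected with GAL4-UAS reporter units and chimeric NR-Gal4 constructs; chemical exposure 24 h. Reporter mRNA quantified by RT-PCR, fluorescent labelling and capillary electrophoresis; gain of signal fitted relative to DMSO baseline.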

[7] = target: Transcriptional activator Myb (Homo sapiens) (UniProt P10242); assay: ATG_Myb_CIS: Attagene CIS-FACTORIAL HepG2 Assay for human Myeloblastosis (Myb) Proto-Oncogene Transcription Factor (AID 2282986); conditions: HepG2 Attagene CIS-FACTORIAL Myb reporter transcription; actives raise or lower the signal
In short: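 Using HepG2 liver cells bearing transiently transfected cis-promoter reporter constructs, the assay measures induction or loss of reporter mRNA after 24 hours of dosing. Detection used fluorescently labeled RT-PCR products separated by capillary electrophoresis.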

[8] = target: Nuclear respiratory factor 1 (Homo sapiens) (UniProt Q16656); assay: ATG_NRF1_CIS: Attagene CIS-FACTORIAL HepG2 Assay for human Nuclear Respiratory Factor 1 (NRF1) Orphan Gene (AID 2282987); conditions: HepG2 NRF1 cis-element reporter, Attagene multiplex; actives raise or lower the signal
In short: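 Reporter mRNA induction or loss in HepG2 cells after 24 h dosing; cis-regulated reporter constructs report endogenous transcription-factor activity. Quantified by RT-PCR/capillary electrophoresis fluorescence, DMSO-referenced.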

[9] = ATG_NFI_CIS: Attagene CIS-FACTORIAL HepG2 Assay for human Nuclear Factor I (NFI) (AID 2282989); conditions: HepG2 cis-regulatory reporter, NFI response element transcription; actives raise or lower the signal
In short: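 Reporter transcripts were measured by RT-PCR with fluorescent primer extension and capillary electrophoresis 24 h post-treatment. HepG2 cells carried transiently transfected cis-regulated reporter constructs reporting endogenous factor activity; gain or loss fitted against DMSO baseline.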

[10] = target: Myc proto-oncogene protein (Homo sapiens) (UniProt P01106); assay: ATG_Myc_CIS: Attagene CIS-FACTORIAL HepG2 Assay for human Myelocytomatosis (Myc) Proto-Oncogene Transcription Factor (AID 2282990); conditions: HepG2, Attagene cis-reporter transcription factor activity; actives raise or lower the signal
In short: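 Multiplexed cis-reporter transcription in HepG2 cells after 24 h chemical treatment. Reporter mRNA measured by RT-PCR and capillary electrophoresis fluorescence; activity fitted bidirectionally against DMSO control.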

[11] = ATG_NF_kB_CIS: Attagene CIS-FACTORIAL HepG2 Assay for human Nuclear Factor Kappa B (NF-kB) (AID 2282991); conditions: HepG2 Attagene cis-factorial NF-kB reporter mRNA; actives raise or lower the signal
In short: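 DMSO served as negative control and baseline for bidirectional curve fitting. Transiently transfected HepG2 cells were dosed for 24 h, then reporter transcripts were measured by RT-PCR with capillary electrophoresis detection.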

[12] = ATG_NRF2_ARE_CIS: Attagene CIS-FACTORIAL HepG2 Assay for human Nuclear Factor Erythroid 2 Related Factor 2 (NFR2) response to Antioxidant Response Elements (ARE) (AID 2282992); conditions: HepG2 Attagene ARE/NRF2 reporter, transcription factor activity; actives raise or lower the signal
In short: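 Multiplexed reporter mRNA profiling in HepG2 after a 24 h chemical exposure. Curves fitted in both directions relative to DMSO negative control.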

[13] = target: Cellular tumor antigen p53 (Homo sapiens) (UniProt P04637); assay: ATG_p53_CIS: Attagene CIS-FACTORIAL HepG2 Assay for human p53 Transcription Factor (AID 2282994); conditions: HepG2 p53 cis-element reporter, Attagene mRNA; actives raise or lower the signal
In short: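 Multiplexed reporter mRNA assay in human HepG2 liver cells; cis-regulated units report endogenous factor activity. Values come from bidirectional curve fitting against DMSO negative control after 24 h treatment.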

[14] = target: Estrogen-related receptor gamma (Homo sapiens) (UniProt P62508); assay: ATG_ERRg_TRANS: Attagene TRANS-FACTORIAL HepG2 Assay for human Estrogen-Related Receptor gamma (ERRg) (AID 2282977; active = hit-call score of the fitted dose curve at least 0.9, where 1 is the maximum;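 also: hits increase reporter signal over DMSO so potencies reflect activators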); conditions: HepG2 Attagene TRANS reporter, ERRg transactivation
In short: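 HepG2 cells transiently transfected with multiplexed GAL4-UAS reporter units and chimeric NR-Gal4 constructs were exposed to test chemicals for 24 h. Reporter mRNA was measured by RT-PCR, 6-FAM primer extension, HpaI digestion and capillary electrophoresis; gain-of-signal versus DMSO.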

[15] = target: Oxysterols receptor LXR-beta (Homo sapiens) (UniProt P55055); assay: ATG_LXRb_TRANS: Attagene TRANS-FACTORIAL HepG2 Assay for human Liver X Receptor beta (LXRb) (AID 2282981; active = hit-call score of the fitted dose curve at least 0.9, where 1 is the maximum); conditions: HepG2 Attagene TRANS GAL4-LXRb reporter, mRNA
In short: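 HepG2 cells transiently transfected with multiple reporter transcription units carrying chimeric NR-Gal4 proteins acting on GAL4-UAS reporters; compound exposure 24 h. Reporter mRNA quantified by RT-PCR, 6-FAM labelling, HpaI digestion and capillary electrophoresis; gain of signal versus DMSO.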

[16] = ATG_Oct_MLP_CIS: Attagene CIS-FACTORIAL HepG2 Assay for human Octamer-Binding Transcription Factor (Oct) (AID 2282993); conditions: HepG2 Attagene cis-factorial Oct reporter, mRNA; actives raise or lower the signal
In short: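 Readout is reporter transcript level from RT-PCR with fluorescent primer extension and capillary electrophoresis, fitted in both directions against DMSO. Transfected HepG2 reporter units report endogenous factor activity after 24 h dosing.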

[17] = target: Hepatocyte nuclear factor 4-alpha (Homo sapiens) (UniProt P41235); assay: ATG_HNF4a_TRANS: Attagene TRANS-FACTORIAL HepG2 Assay for human Hepatocyte Nuclear Factor 4 alpha (HNF4a) (AID 2282982; active = hit-call score of the fitted dose curve at least 0.9, where 1 is the maximum); conditions: HepG2 HNF4a transactivation reporter, mRNA readout
In short: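 HepG2 cells transiently transfected with multiplexed GAL4-UAS reporter units responsive to chimeric NR-GAL4 proteins; compound exposure 24 h. Reporter mRNA quantified by RT-PCR, 6-FAM labelling, HpaI digestion and capillary electrophoresis; gain of signal versus DMSO baseline.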

[18] = BSK_3C_TissueFactor: BioMAP Diversity Plus: 3C Assay for Tissue Factor Biomarker Activity (AID 2282997); conditions: BioMAP 3C HUVEC, tissue factor biomarker readout; actives raise or lower the signal
In short: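 Primary human umbilical vein endothelial cells in the 3C system were exposed to test chemical for 24 h, then Tissue Factor measured by ELISA. Activity was fitted bidirectionally against DMSO as negative control and baseline.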

[19] = BSK_3C_uPAR: BioMAP Diversity Plus: 3C Assay for Urokinase-type plasminogen activator receptor (uPAR) Biomarker Activity (AID 2282998); conditions: BioMAP 3C HUVEC, uPAR biomarker ELISA; actives raise or lower the signal
In short: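 Cell-surface uPAR on HUVEC (3C system) read by ELISA at 24 h post-treatment, with DMSO as baseline and fitting in both directions. Parallel cultures stained with SRB to flag overt cytotoxicity.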

[20] = BSK_3C_VCAM1: BioMAP Diversity Plus: 3C Assay for Vascular cell adhesion molecule 1 (VCAM1) Biomarker Activity (AID 2282999); conditions: BioMAP 3C HUVEC, VCAM1 ELISA, cytokine-stimulated; actives raise or lower the signal
In short: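 Human umbilical vein endothelial cells were dosed with compound for 24 h, after which cell-surface VCAM-1 was quantified by ELISA. Bidirectional curve fitting used DMSO as negative control and activity baseline.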

Measured: AC50

Sequence of Cellular tumor antigen p53 (Homo sapiens) (P04637 whole entry, looked up): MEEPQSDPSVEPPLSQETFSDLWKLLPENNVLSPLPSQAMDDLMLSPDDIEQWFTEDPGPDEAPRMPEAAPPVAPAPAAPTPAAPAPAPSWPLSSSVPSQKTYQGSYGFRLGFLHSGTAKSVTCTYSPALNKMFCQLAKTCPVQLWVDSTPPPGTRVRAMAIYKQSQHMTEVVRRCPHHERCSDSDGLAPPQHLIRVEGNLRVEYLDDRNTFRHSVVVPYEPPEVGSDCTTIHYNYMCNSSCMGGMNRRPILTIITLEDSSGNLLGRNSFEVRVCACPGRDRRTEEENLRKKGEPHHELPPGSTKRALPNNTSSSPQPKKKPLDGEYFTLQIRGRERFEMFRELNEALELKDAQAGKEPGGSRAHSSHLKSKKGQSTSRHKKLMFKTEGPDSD
Sequence of Nuclear respiratory factor 1 (Homo sapiens) (Q16656 whole entry, looked up): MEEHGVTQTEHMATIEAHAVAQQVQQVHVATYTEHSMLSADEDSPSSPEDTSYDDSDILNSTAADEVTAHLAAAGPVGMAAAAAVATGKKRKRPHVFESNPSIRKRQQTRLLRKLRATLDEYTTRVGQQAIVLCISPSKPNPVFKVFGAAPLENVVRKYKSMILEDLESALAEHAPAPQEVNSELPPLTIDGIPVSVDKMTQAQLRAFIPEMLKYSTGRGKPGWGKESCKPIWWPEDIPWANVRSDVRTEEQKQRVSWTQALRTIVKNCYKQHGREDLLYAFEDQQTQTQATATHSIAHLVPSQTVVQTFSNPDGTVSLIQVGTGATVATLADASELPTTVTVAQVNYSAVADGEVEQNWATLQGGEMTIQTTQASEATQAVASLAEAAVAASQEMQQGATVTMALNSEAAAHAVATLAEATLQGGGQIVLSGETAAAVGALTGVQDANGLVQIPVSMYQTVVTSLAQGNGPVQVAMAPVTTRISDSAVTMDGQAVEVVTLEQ
Sequence of Transcriptional activator Myb (Homo sapiens) (P10242 whole entry, looked up): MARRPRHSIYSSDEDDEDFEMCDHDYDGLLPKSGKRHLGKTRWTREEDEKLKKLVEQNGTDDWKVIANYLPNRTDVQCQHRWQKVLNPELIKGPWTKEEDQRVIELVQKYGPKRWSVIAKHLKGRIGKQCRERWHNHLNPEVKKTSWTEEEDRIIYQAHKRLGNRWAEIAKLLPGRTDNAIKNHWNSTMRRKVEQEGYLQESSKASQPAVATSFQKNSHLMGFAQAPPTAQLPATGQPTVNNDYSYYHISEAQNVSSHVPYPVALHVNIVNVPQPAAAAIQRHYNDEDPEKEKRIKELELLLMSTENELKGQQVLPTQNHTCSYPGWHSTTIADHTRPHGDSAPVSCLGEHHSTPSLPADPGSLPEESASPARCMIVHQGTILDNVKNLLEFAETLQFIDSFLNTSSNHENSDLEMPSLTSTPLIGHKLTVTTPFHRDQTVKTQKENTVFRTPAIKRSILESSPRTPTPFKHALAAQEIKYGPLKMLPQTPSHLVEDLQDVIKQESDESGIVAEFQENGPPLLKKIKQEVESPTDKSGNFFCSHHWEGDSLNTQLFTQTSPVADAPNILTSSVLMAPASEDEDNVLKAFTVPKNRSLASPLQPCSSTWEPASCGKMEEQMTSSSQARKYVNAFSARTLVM
Sequence of Hepatocyte nuclear factor 4-alpha (Homo sapiens) (P41235 whole entry, looked up, the tested form may be a part): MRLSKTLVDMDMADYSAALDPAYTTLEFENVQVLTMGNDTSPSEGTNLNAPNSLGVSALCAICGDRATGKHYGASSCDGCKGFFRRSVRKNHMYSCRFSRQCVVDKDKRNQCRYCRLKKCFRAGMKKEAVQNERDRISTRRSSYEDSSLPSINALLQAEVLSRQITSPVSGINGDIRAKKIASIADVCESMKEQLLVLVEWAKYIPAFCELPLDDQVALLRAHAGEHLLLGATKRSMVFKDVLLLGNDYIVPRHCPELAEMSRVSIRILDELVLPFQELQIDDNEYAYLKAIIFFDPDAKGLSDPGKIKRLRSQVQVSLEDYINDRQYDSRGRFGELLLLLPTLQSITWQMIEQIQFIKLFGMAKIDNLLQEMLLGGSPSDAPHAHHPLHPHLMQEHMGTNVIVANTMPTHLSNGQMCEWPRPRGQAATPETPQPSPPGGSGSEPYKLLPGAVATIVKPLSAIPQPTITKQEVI
Sequence of Glucocorticoid receptor (Homo sapiens) (P04150 whole entry, looked up, the tested form may be a part): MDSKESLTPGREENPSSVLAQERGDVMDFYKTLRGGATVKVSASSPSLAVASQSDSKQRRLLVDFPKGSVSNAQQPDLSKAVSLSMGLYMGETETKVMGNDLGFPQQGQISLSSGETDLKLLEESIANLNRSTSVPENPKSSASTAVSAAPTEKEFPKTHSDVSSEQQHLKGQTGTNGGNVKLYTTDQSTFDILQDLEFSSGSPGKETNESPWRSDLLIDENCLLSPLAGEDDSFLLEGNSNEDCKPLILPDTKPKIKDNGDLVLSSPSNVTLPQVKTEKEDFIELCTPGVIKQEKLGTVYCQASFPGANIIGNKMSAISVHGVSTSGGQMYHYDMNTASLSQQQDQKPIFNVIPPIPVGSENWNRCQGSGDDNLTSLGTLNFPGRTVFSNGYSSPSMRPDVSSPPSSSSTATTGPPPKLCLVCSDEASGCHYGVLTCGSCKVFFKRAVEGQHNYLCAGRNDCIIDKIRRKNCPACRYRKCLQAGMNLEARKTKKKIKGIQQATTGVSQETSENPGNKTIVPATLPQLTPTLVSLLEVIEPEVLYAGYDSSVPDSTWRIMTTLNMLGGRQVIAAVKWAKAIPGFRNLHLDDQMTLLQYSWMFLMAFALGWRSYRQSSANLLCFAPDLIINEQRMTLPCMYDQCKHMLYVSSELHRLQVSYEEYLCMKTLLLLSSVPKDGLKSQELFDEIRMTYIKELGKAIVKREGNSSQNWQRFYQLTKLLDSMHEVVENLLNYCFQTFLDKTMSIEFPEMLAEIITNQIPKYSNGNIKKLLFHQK
Sequence of Myc proto-oncogene protein (Homo sapiens) (P01106 whole entry, looked up): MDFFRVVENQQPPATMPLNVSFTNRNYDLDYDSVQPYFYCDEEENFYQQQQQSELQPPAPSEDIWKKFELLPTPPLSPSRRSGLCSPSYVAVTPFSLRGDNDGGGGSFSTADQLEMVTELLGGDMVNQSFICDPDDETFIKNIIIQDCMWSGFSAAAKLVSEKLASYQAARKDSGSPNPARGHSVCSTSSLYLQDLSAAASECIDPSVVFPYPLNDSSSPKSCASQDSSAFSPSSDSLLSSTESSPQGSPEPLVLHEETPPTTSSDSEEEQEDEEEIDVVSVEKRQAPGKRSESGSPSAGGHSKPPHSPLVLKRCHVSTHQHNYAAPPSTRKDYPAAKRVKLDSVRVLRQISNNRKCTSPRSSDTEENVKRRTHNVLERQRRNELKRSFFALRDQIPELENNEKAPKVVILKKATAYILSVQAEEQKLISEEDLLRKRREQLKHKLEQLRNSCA
Sequence of Nuclear receptor subfamily 4 group A member 2 (Homo sapiens) (P43354 whole entry, looked up, the tested form may be a part): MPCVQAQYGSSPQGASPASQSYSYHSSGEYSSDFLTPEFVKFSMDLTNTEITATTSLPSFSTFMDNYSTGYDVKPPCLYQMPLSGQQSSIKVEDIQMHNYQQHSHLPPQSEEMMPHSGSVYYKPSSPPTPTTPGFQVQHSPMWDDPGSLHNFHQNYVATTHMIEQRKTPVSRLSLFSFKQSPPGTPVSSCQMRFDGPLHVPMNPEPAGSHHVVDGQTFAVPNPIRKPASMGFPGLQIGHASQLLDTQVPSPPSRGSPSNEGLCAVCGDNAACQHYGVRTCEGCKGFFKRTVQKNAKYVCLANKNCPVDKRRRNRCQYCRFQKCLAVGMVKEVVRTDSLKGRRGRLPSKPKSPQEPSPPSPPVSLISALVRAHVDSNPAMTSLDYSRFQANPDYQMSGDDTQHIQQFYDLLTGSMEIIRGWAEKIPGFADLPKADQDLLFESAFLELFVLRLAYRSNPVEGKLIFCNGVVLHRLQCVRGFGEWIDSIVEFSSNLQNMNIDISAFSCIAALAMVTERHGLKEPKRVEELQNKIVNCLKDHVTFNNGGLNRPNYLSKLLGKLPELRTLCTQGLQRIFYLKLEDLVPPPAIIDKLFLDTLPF
Sequence of Bile acid receptor (Homo sapiens) (Q96RI1 whole entry, looked up, the tested form may be a part): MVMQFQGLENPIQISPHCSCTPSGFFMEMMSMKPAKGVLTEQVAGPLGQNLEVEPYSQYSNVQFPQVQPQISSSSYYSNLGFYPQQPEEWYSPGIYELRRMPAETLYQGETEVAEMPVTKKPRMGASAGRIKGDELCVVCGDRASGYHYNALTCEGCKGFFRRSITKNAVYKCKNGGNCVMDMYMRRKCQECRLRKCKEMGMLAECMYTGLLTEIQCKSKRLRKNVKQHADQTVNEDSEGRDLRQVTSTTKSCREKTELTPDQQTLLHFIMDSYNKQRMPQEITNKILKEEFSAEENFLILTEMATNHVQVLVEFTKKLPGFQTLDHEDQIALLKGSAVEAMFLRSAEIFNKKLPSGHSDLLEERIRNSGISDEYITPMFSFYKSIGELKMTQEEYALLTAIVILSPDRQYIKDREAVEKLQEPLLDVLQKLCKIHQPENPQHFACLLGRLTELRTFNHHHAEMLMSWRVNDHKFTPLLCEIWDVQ
Sequence of Oxysterols receptor LXR-beta (Homo sapiens) (P55055 whole entry, looked up, the tested form may be a part): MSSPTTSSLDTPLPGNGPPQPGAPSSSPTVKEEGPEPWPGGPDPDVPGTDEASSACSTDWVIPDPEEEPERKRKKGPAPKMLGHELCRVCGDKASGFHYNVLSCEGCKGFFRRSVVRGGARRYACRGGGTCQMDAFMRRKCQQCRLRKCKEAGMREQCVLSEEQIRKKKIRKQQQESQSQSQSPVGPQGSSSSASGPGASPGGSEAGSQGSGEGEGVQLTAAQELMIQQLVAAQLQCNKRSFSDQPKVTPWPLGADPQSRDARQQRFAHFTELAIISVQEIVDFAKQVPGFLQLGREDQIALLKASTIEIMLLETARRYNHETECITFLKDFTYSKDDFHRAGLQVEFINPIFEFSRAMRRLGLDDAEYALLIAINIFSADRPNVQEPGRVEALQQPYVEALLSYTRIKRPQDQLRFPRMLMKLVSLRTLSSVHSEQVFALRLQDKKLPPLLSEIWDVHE

CCN1CCCC1=O
inactive: [1] | [2] | [3] | [4] | [5] | [6] | [7] | [8] | [9] | [10] | [11] | [12] | [13]

CCCCCCCC(=O)OCC
inactive: [14] | [2] | [15] | [6] | [7] | [8] | [9] | [10] | [11] | [12] | [16] | [13]

Cn1cccc1
inactive: [14] | [3] | [17] | [5] | [7] | [8] | [10] | [11] | [16] | [13]
active: [9] 26.2 µM | [12] 29.5 µM

CCC1COC(=O)O1 (configuration not stated)
inactive: [1] | [2] | [3] | [15] | [4] | [5] | [7] | [8] | [9] | [10] | [11] | [12] | [16] | [13]

CCCCCCCCCCCCc1ccc(O)cc1
active: [15] 15.1 µM
inactive: [1] | [2] | [3] | [4] | [5] | [6] | [7] | [8] | [9] | [10] | [11] | [12] | [16] | [13]

CC(C)(C)NC(=O)[C@H]1CC[C@H]2[C@@H]3CC[C@H]4NC(=O)C=C[C@]4(C)[C@H]3CC[C@]12C
active: [12] 100 µM | [13] 38.7 µM
inactive: [1] | [2] | [3] | [15] | [4] | [5] | [7] | [8] | [9] | [10] | [11]

O=C(O)CC(C(=O)O)S(=O)(=O)O (configuration not stated)
inactive: [14] | [5] | [7] | [8] | [9] | [10] | [12] | [16] | [13]

Nc1ncnc2nc[nH]c12
inactive: [1] | [2] | [17] | [7] | [8] | [9] | [10] | [11] | [12] | [16] | [13]

CCCCCCCCCCCC(C)=O
inactive: [1] | [2] | [17] | [7] | [9] | [10] | [16]
active: [8] 158 µM | [12] 75.2 µM | [13] 147 µM | [18] 25.4 µM | [19] 34.5 µM | [20] 29.8 µM

CCCCC1CCC(=O)O1 (configuration not stated)
inactive: [1] | [3] | [15] | [17] | [4] | [5] | [6] | [7] | [8] | [9] | [10] | [11] | [12] | [16] | [13]
